The source of these data is ChEMBL document CHEMBL3988442, “University of Dundee, Small-Polar-MMV Screening Library” (2021).

For some of these results: Measured potencies and affinities stand elsewhere.

What all share (set-up): scale not given: direction of the effect not stated beside the values
Assay [1] has as its target Protein translocase subunit SecA (Escherichia coli (strain K12)) (UniProt P10408). The assay can be described thus: Assay to Identify E. coli SecA ATPase Inhibitors. In kind it is functional. The settings on record: 30 µM.
Assay [2] addresses T1, Ubiquitin-activating enzyme e1, putative (Leishmania donovani (strain BPK282A1)) (UniProt E9BSI1).
T1 sequence (whole entry): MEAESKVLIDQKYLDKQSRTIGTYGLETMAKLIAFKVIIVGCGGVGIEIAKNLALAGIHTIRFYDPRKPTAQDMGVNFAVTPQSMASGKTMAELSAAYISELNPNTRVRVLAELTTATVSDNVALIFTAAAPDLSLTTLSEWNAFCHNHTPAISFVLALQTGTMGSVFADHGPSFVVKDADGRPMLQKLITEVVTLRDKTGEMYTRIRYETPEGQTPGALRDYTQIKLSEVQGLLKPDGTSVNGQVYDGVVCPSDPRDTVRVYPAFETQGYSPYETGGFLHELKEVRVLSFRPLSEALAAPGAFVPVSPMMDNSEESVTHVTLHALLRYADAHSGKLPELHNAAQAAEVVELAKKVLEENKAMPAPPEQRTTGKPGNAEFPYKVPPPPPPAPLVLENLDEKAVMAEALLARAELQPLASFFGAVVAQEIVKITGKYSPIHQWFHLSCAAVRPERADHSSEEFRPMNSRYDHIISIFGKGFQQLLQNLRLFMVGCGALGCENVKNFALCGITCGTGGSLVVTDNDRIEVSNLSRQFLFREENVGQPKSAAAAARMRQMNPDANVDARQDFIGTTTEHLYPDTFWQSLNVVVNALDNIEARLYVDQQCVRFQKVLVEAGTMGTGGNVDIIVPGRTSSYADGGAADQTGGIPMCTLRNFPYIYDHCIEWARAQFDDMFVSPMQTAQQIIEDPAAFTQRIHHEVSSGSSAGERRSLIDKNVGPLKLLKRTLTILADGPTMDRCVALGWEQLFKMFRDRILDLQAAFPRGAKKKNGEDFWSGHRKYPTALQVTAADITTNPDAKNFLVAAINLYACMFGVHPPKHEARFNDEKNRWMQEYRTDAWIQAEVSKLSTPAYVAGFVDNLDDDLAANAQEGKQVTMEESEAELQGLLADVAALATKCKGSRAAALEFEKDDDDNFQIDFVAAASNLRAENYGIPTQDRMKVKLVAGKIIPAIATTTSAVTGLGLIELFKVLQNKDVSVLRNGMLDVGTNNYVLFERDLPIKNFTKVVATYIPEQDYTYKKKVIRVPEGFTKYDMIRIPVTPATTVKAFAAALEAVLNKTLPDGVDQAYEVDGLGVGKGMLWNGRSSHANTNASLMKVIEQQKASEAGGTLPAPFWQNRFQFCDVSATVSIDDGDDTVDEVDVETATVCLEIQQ
Briefly: Leishmania donovani Ubiquitin Activating Enzyme (LdE1). In kind it is functional. The settings on record: 30 µM.

Assay [3] deals with AMP-activated protein kinase, AMPK (Homo sapiens) (UniProt P54646+O43741+P54619+Q9UGJ0+Q9Y478+Q13131+Q9UGI9). Briefly: AMP-dependent Kinase enzyme assay. An in vitro enzyme assay that detects ADP turnover that is directly proportional to AMPK activity. This uses naive AMPK that is activated during the assay with MK-8722. It is filed as functional. The settings on record: 30 µM.

Assay [4] has as its target Sialic acid-binding Ig-like lectin 9 (Homo sapiens) (UniProt Q9Y336). Briefly: Hs-Siglec9 ALPHAscreen SOP 20170721. Conditions: 10 µM. (In Alpha technology, singlet oxygen from a donor bead excites a nearby acceptor bead.)
The next assay concerns Trypanosoma cruzi. The assay can be described thus: Trypanosoma cruzi phosphomannomutase and mannose-1-phosphate guanylyltransferase assay. It is filed as functional. The settings on record: 10 µM.
The target in assay [5] is T2, Arginase-2, mitochondrial (Homo sapiens) (UniProt P78540).
T2 sequence (whole entry): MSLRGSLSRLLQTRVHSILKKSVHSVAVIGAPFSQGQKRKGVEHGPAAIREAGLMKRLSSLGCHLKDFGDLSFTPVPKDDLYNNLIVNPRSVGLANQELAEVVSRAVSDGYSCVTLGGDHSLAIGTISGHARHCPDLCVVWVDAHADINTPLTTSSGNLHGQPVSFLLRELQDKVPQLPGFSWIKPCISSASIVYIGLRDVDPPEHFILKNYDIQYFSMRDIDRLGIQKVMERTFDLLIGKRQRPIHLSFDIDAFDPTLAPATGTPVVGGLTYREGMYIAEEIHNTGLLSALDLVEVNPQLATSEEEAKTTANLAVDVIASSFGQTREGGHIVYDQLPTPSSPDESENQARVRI
Briefly: in vitro enzyme assay to detect the production of urea directly proportional to the activity of Arginase II. Note: in the data most compounds retested in dose-response had high values. It is filed as functional. The settings on record: 33.3 µM.

For assay [6], the target named is T3, Proteasome subunit beta (Trypanosoma cruzi) (UniProt O96673).
T3 sequence (whole entry): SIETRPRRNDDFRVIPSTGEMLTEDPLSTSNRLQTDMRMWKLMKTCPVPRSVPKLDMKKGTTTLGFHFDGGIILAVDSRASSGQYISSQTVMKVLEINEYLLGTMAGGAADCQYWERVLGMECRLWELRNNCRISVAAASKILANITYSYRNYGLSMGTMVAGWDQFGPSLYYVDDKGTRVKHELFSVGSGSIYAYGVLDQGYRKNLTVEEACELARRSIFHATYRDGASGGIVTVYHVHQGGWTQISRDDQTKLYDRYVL
The assay can be described thus: Trypanosoma cruzi proteasome chymotrypsin-like activity (TcProtChymo) assay. Note: in the data most compounds retested in dose-response had high values. It is filed as functional. Conditions: 9.37 µM.

The next assay is filed under the species Homo sapiens. The assay can be described thus: To identify inhibition of the IFN signalling (Jak-Stat) pathway via expression of an eGFP reporter gene under the control of an IFN-stimulated response element (ISRE) containing MxA promoter. In kind it is functional. The settings on record: 30 µM. A general note: In a reporter assay the amount or activity of a reporter protein is the signal.

Assay [7] deals with T4, Tyrosyl-tRNA synthetase, putative (Trypanosoma cruzi (strain CL Brener)) (UniProt Q4DSP6).
T4 sequence (whole entry): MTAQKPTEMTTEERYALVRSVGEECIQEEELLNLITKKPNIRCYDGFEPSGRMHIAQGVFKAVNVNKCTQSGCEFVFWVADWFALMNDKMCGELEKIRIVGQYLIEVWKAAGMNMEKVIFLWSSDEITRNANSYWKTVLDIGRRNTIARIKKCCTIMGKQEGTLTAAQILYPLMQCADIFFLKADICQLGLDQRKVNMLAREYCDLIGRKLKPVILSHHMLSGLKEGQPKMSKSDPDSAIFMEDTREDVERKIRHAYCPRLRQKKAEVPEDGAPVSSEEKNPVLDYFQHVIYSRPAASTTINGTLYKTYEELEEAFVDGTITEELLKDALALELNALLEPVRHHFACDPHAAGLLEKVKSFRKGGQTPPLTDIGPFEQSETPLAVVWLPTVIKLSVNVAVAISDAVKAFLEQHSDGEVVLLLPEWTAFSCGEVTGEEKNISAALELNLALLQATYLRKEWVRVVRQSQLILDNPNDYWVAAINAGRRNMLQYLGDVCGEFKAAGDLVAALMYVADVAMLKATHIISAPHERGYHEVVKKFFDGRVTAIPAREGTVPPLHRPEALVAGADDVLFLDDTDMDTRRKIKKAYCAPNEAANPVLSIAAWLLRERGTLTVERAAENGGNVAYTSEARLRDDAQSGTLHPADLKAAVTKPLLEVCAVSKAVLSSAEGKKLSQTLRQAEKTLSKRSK
The assay can be described thus: Trypanosoma cruzi tyrosyl tRNA synthetase (TcYRS) _High Tyrosine SOP. Note: in the data most compounds retested in dose-response had high values. It is filed as functional. The settings on record: 30 µM.

Assay [8] concerns the target T4, Tyrosyl-tRNA synthetase, putative (Trypanosoma cruzi (strain CL Brener)). Briefly: Trypanosoma cruzi tyrosyl tRNA synthetase (TcYRS) SOP. In kind it is functional. Conditions: 30 µM.
Assay [9] deals with Chromo domain-containing protein 1 (Saccharomyces cerevisiae (strain ATCC 204508 / S288c) (Baker's yeast)) (UniProt P32657). The assay can be described thus: ScCHD-1 Enzyme Inhibition Assay. Note: in the data most compounds retested in dose-response had high values. In kind it is functional. The settings on record: 30 µM.
Chromo domain-containing protein 1 (Saccharomyces cerevisiae (strain ATCC 204508 / S288c) (Baker's yeast)), sequence (P32657 whole entry, the tested form may be a part): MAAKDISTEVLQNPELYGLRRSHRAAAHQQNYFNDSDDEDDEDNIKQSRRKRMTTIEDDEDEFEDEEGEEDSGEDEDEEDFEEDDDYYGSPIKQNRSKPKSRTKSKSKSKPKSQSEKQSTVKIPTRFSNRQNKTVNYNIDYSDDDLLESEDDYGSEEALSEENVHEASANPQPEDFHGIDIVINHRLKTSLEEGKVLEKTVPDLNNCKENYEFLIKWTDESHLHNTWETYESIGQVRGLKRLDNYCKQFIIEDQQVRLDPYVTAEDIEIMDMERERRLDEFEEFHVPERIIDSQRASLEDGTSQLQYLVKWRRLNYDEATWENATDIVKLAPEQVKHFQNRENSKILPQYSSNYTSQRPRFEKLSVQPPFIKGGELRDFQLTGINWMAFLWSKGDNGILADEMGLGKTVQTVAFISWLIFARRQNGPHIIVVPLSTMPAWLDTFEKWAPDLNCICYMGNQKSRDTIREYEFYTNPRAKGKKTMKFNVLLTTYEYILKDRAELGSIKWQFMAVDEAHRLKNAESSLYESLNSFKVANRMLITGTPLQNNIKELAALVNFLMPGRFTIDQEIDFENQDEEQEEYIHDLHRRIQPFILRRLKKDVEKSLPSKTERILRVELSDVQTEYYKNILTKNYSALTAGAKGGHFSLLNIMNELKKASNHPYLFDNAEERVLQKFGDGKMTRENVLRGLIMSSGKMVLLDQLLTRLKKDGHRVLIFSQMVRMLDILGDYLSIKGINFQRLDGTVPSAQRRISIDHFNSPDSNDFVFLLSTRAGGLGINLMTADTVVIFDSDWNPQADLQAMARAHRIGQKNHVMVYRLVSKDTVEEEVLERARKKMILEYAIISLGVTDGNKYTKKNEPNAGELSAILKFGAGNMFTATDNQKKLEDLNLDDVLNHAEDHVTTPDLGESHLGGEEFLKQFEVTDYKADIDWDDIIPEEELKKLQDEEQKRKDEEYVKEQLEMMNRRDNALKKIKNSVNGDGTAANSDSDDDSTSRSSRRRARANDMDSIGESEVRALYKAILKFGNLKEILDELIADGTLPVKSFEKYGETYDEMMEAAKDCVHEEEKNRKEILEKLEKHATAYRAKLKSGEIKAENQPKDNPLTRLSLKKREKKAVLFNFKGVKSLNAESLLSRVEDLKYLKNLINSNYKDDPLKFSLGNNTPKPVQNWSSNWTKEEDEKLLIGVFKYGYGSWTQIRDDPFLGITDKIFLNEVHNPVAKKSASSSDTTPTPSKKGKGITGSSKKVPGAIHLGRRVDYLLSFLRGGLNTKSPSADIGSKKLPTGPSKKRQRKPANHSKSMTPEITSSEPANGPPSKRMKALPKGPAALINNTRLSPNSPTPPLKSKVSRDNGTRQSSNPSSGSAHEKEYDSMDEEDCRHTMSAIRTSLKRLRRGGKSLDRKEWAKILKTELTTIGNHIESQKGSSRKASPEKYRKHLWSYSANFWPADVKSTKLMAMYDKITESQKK

Protein translocase subunit SecA (Escherichia coli (strain K12)), sequence (P10408 whole entry): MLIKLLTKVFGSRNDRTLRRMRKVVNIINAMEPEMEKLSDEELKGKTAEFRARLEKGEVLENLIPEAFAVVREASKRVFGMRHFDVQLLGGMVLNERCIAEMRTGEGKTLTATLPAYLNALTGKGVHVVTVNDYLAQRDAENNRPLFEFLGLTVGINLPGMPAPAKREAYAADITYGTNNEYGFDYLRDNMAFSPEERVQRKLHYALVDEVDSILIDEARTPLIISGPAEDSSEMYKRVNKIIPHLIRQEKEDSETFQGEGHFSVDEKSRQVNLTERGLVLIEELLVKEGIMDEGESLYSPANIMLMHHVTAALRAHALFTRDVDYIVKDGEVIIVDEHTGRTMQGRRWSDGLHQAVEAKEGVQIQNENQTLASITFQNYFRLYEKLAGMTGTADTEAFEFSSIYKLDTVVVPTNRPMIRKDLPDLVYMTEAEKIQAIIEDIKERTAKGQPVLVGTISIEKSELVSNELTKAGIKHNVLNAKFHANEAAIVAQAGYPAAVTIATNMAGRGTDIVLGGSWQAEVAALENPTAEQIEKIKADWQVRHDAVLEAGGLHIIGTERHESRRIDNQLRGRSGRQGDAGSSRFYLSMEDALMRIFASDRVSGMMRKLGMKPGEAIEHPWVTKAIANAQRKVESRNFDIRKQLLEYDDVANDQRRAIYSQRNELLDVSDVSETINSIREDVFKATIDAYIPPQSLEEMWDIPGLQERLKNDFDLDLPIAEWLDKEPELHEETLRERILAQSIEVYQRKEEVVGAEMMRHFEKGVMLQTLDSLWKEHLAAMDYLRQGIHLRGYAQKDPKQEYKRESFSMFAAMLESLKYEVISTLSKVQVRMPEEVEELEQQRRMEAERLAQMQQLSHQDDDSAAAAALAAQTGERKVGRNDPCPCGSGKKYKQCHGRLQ
Sialic acid-binding Ig-like lectin 9 (Homo sapiens), sequence (Q9Y336 whole entry): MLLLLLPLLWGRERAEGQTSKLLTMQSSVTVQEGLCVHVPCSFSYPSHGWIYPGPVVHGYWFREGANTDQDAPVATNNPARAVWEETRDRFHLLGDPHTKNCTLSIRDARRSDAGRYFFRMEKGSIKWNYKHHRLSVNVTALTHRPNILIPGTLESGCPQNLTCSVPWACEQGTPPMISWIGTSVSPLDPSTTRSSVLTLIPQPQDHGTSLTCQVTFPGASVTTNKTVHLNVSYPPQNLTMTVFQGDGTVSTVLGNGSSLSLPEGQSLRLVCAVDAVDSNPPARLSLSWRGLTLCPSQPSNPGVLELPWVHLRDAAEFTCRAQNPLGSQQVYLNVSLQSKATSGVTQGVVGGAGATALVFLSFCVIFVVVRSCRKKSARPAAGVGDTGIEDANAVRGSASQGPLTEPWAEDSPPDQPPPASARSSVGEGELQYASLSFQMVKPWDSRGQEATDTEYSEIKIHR

Turning to `O=C(c1cccn2ccnc12)N1CCCN(c2cccnn2)CC1`, the Percent Effect in [1] is -3.74%; in assay [2], -5.2%; in assay [3] it was 6.04%; in [4], 5.27%; in the assay on Trypanosoma cruzi it was 4.8%; in assay [5] it was 1.9%. In addition, the Percent Effect in [6] is -0.404%; in the assay listed under Homo sapiens, -11.5%; in assay [7], 0.952%; in assay [8], 2.35%; in assay [9], -10.1%.

As for `Cc1nc2c(c(C)c1CC(=O)NCc1cccc(C#N)c1)c(=O)[nH]n2C`, the Percent Effect is -4.87% in [1]; 7.79% in [2]; 6.32% in assay [3]; 0.967% in [4]; -4.21% with Trypanosoma cruzi; 1.9% in assay [5]. Besides, the Percent Effect in assay [6] was 1.05%; in the assay filed under Homo sapiens, 31.2%; in assay [7], 2.86%; in assay [8] it was 11.8%; in assay [9], -1.91%.

Take `CC(=O)N1CCCC1c1ccc(C(=O)N2CCOCC2)s1` (stereo unspecified): the Percent Effect in assay [1] was -6.72%; in [2], -2.7%; in [3], 2.48%; in assay [4], -7.62%; with Trypanosoma cruzi, -4.2%; in assay [5], -2.23%. Moreover, the Percent Effect was -0.601% in [6]; 26.2% in the assay filed under Homo sapiens; -2.15% in assay [7]; -3.7% in assay [8]; 4.51% in [9].

With `Cc1cc(C)nc(Nc2cccc(C3CCCN(C)C3)n2)n1` (stereo unspecified), the Percent Effect in assay [1] is -4.27%; in assay [2], 1.35%; in assay [3] it was 9.63%; in [4], -3.78%; in the assay with Trypanosoma cruzi, 2.77%; in [5], -3.94%. Besides, the Percent Effect in assay [6] is 4.68%; in the assay listed under Homo sapiens it was -3.42%; in [7] it was 2.15%; in [8], 6.49%; in assay [9] it was -16.2%.

Regarding `Cn1cc(CN2CCc3c(nc(-c4ccccn4)[nH]c3=O)C2)cn1`, the Percent Effect in [1] was -4.53%; in assay [2] it was 2.67%; in [3], 8.84%; in assay [4] it was 5.72%; with Trypanosoma cruzi, -2.56%; in assay [5] it was -1.17%. The Percent Effect is 6.78% in assay [6]; -0.565% in the assay filed under Homo sapiens; 12.8% in assay [7]; 19.2% in assay [8]; -1.71% in assay [9].

`COC1CCCN(C(=O)Nc2nc(C)n(C)n2)C1` (stereo unspecified): the Percent Effect is -4.33% in [1]; 8% in [2]; -6.08% in [3]; 5.49% in assay [4]; 1.27% with Trypanosoma cruzi; 1.56% in assay [5]. Further, the Percent Effect in assay [6] is 11.2%; in the assay listed under Homo sapiens, 14.3%; in assay [7], 6.01%; in assay [8], 6.17%; in assay [9], -6.37%.

For the compound `COc1cccc(CN2CCN(c3ccc4nncn4n3)C(C)C2)c1` (stereo unspecified), the Percent Effect is -6.29% in [1]; -20.8% in assay [2]; -1.07% in assay [3]; -4.72% in [4]; -3% with Trypanosoma cruzi; 0.712% in [5]. In addition, the Percent Effect in assay [6] was -1.86%; in the assay filed under Homo sapiens, 85.3%; in [7], 6.8%; in assay [8], -2.44%; in assay [9], 5.81%.

Regarding `CCOc1ccc(CC(CNC(=O)c2ccoc2)C(N)=O)cc1` (stereo unspecified), the Percent Effect is -5.97% in assay [1]; 13% in assay [2]; -355% in [3]; -18.6% in assay [4]; 8.13% with Trypanosoma cruzi; -3.16% in assay [5]. The Percent Effect in [6] is 16.7%; in the assay listed under Homo sapiens, 7.68%; in assay [7], 7.62%; in [8], 21.2%; in assay [9], -16.2%.

On to `O=C(Nc1cccc(CNCc2cccs2)c1)C1CCCC1`, for which the Percent Effect in [1] is -4.41%; in assay [2] it was 13.2%; in assay [3], -0.852%; in [4], -3.26%; in the assay with Trypanosoma cruzi, 2.15%; in assay [5], -2.16%. The Percent Effect in assay [6] is 2.45%; in the assay listed under Homo sapiens, 3.75%; in [7] it was 6.4%; in assay [8], 18.5%; in [9], -4.46%.

In the case of `CS(=O)(=O)NCC(=O)N1CCCC1c1noc(C2CC2)n1` (stereo unspecified), the Percent Effect was -3.88% in assay [1]; 16% in assay [2]; -6.02% in assay [3]; 25.8% in [4]; 4.19% in the assay with Trypanosoma cruzi; 41.1% in [5]. The Percent Effect in assay [6] is 5.58%; in the assay filed under Homo sapiens, 0.475%; in assay [7], 4.92%; in assay [8], 13.6%; in assay [9], -6.99%.

For `CCc1ccc(C(=O)N2CCC(c3nncn3CC)CC2)cc1`, the Percent Effect in assay [1] is -10%; in [2] it was 18.4%; in assay [3], -9.82%; in assay [4], -0.88%; in the assay on Trypanosoma cruzi, 7.3%; in [5], -5.92%. For the same compound, the Percent Effect is 7.57% in [6]; 5.31% in the assay filed under Homo sapiens; 3.19% in assay [7]; 15.6% in [8]; -9.19% in assay [9].
